# LmPK inh: inhibitors of Leishmania mexicana pyruvate kinase. AID 1721. Potency, µM (series often up to 57.5 µM), inactives show top-dose activity change, negative = inhibition, actives largely listed as inhibitors. purified LmPK, Kinase-Glo ATP luminescence, 1 h. actives 0.37% (n = 290,000); note: potency is the fitted concentration of half-maximal effect; % is set by controls: 0 for no effect and ±100 for the full control effect
# Target sequence (Q27686 whole entry, looked up): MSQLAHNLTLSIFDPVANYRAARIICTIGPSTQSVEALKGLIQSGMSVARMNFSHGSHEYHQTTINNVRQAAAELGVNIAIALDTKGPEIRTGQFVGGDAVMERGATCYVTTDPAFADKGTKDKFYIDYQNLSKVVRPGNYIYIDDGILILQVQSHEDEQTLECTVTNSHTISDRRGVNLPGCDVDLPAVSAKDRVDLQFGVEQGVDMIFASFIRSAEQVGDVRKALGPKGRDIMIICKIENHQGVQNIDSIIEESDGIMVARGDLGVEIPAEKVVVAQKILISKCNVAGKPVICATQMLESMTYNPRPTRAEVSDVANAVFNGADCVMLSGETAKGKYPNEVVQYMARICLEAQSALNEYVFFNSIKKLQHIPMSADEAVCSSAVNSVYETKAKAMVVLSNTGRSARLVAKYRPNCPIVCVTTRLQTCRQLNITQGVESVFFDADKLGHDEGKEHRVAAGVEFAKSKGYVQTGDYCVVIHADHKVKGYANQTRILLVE
#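 Screened at intermediate enzyme activity to detect both inhibitors and activators: LmPK at 0.1 nM, with a 0.5 nM enzyme column as activation reference. PEP 0.5 mM, ADP 0.1 mM; ATP detected by luminescence after 1 h.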
# Pf growth 48h: inhibits P. falciparum growth in the first generation, 48 h. P. falciparum luciferase growth in erythrocytes, 48 h. Potency, µM (doses to about 28.7 µM), for inactives: top-dose activity change, negative = inhibition, usual class: inhibitors. actives 5.9% (n = 310,000). AID 504832; note: potency is the fitted concentration of half-maximal effect; % is set by controls: 0 for no effect and ±100 for the full control effect
#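 Luciferase-expressing P. falciparum in infected erythrocytes (2% hematocrit, 0.1% parasitemia final) in RPMI 1640/0.5% Albumax were exposed to compound for 48 hours at 37 C, 5% CO2; growth read as luminescence.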
# Shiga toxin inh: blocks Shiga toxin action in Vero cells | actives 9.2% (n = 290,000) | inhibition, % at 38.7 µM | Vero cells, Shiga toxin protein synthesis inhibition reporter; in the data active = inhibition mostly above about 28%, no sharp cut-off; inactive = mostly below about 43%; note: 0% is about no effect
# Pf growth 96h: P. falciparum growth inhibition at 96 hour, primary screen for plastid delayed-death inhibitors | P. falciparum luciferase reporter growth, 96 h | Potency, µM (doses to about 28.7 µM), for the others: top-dose activity change, negative = inhibition, most hits filed as inhibitors | actives 6.9% (n = 320,000) | AID 504834; note: potency is the fitted concentration of half-maximal effect; % is set by controls: 0 for no effect and ±100 for the full control effect
#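 P. falciparum expressing integrated firefly luciferase grown in erythrocytes (2% hematocrit, 0.05% parasitemia final) with compounds for 96 hours at 37 C, 5% CO2. Growth inhibition read as loss of luminescence after adding luciferase detection reagent.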
# CHX counter: affects cycloheximide protein synthesis inhibition readout, counter-screen; cell reporter, cycloheximide protein synthesis inhibition counterscreen; max response, %; actives 12% (n = 300,000); AID 2314; in the data active = max response mostly above about 13%, no sharp cut-off; inactive = mostly below about 14%; note: read at 38.3 µM for the half of the compounds with a filed dose; 0% is about no effect
# Numbers without * were called inactive; u = inconclusive; x = not tested or not shown; [ ] = another dose, or the depositor's remark. Only some compounds are listed: those with a hit (about 22% of all), similar ones and a draw of the others. Unless noted, calls come from the whole dose curve; as a rule, active = well fitted inhibition curve with a large enough effect; inconclusive = small, poorly fitted or top-dose-only effect, or another doubt; inactive = no such curve, though single readings can be large or run the other way.
SMILES,LmPK inh,Pf growth 48h,Shiga toxin inh,Pf growth 96h,CHX counter
COc1ccc(S(=O)(=O)N2CCCOC2CNC(=O)C(=O)NCCc2ccco2)cc1 (configuration not stated),-3%,-18%,-12,u,-1
Cc1ccc(-n2c(N)c(C(N)=O)sc2=S)c(C)c1,-4%,12%,-25,15µM*,-2
CC(=O)c1ccc(N(C(=O)Cn2nnc(-c3ccccc3)n2)C(C(=O)NC2CCCCC2)c2ccccn2)cc1 (configuration not stated),4%,-20%,-1,9.3µM*,-8
Oc1ccc(Cl)cc1N=Nc1ccccc1,-3%,42%,37,u,27*
CSCCCNC(=O)c1ccc(OC2CCN(CCc3ccccc3)CC2)cc1,7%,u,93*,13µM*,31*
COc1cnc(SCc2ccc(Cl)cc2)nc1Cl,3%,21%,19,u,10
CCCCOC(=O)C[N+](C)(C)CCOC1CC2CCC1(C)C2(C)C (configuration not stated),-1%,1.5µM*,-4,u,-3
CN1CCN(c2ccc(C(=O)c3ccc(Br)cc3)cc2[N+](=O)[O-])CC1,0%,-16%,40,-2%[5.75 µM],7
CC(Sc1ccc(S(=O)(=O)N(C)C)cn1)C(=O)NC1CCCC1 (configuration not stated),x,26%,x,7%,x
O=C(CSc1nnc(COc2ccccc2)o1)N1CCCCC1,7%,-22%,-4,20%,4
COC(=O)Cc1ccc2sc(-c3ccccc3)nc2c1,14µM*,32%,73*,5%,62*
Cc1ccc(S(=O)(=O)N/N=C\c2ccc([N+](=O)[O-])o2)cc1C,-9%,-8%,-16,4.1µM*,-7
CN1COc2ccc3ccccc3c2C1,-2%,-37%,4,-1%,18*
CCN1C(=O)[C@@H]2[C@H](C1=O)[C@@H]1C(=O)Nc3ccccc3C(=O)N1[C@@H]2c1cccc(Cl)c1,3%,21%,-6,45%,-4
C=CCSc1ncc(C(=O)OCC)c(N)n1,-6%,136%,51*,57%,41*
CC(NCCC1(C(C)C)CCOC(C)(C)C1)c1cccs1 (configuration not stated),3%,24%,27,u,8.8*
CC(C)(C)NC(=O)Nc1ccc(Br)cc1,0%,169%,83*,9%,39*
CCOc1ccccc1N1CC(C(=O)N(C)Cc2cccnc2)CC1=O (configuration not stated),5%,4%,-10,22%,-2
CCOC(=O)C1CCN(CCC(=O)Nc2ccc(F)cc2)CC1,0%,-14%,0,u,1
COc1ccc(C2N=C(N)N=C(N)N2c2ccccc2OC)cc1OC (configuration not stated),3%,-12%,-15,u,-3
O=C(COc1ccc2c(c1)OCO2)Nc1ccccc1C(F)(F)F,-1%,22%,87*,u,31*
CC(C)CC(c1nnnn1C1CCCC1)N1CCN(C(=O)c2ccco2)CC1 (configuration not stated),0%,-25%,15,9.3µM*,5
COc1ccc2c(c1)cc(C(=O)N[C@H](C(=O)N1CCC(C(=O)O)CC1)C(C)C)n2C,-5%,-10%,17,5%,5
COC(=O)c1sccc1N/N=C/c1ccc(OC)c(OC)c1OC,-5%,65%,39*,-16%,47*
CCOc1cc(/C=N/Nc2cc(C)nc(-n3nc(C)cc3C)n2)ccc1O,1%,0.37µM*,1,1.7µM*,-1
SMILES,LmPK inh,Pf growth 48h,Shiga toxin inh,Pf growth 96h,CHX counter
O=C1NC(c2ccccc2Cl)=N/C1=C/c1ccco1,u,15%,61*,-30%,38*
CCN(CC)Cc1c(O)ccc2occ(C(=O)c3ccc(OC)cc3)c12,0%,-16%,19,u,15*
Cc1cc([N+](=O)[O-])cc(/C=N\NC(=O)C2COc3ccccc3O2)c1O (configuration not stated),-2%,u,-16,u,-1
Cc1ccc(S(=O)(=O)N2CCC3(CC2)OCCN3S(=O)(=O)c2c(C)cc(C)cc2C)cc1,x,10µM*,x,u,x
COc1ccc(NC(=O)CNc2ccc(C#N)cc2)cc1,-1%,u,15,3%,6
CCCCn1nc(C(=O)NCC(c2cccs2)N2CCOCC2)c2ccccc2c1=O (configuration not stated),x,9.3µM*,x,u,x
CC(C)OP(=O)(OC(C)C)C1(NS(=O)(=O)c2ccc(Cl)cc2)C=C(Cl)C(=O)C(Cl)=C1,0%,u,9,u,1
COc1ccc(CC(=O)Nc2ccc(N3CCCC3)c(C)c2)cc1,2%,u,26,u,12
Cc1ccc(S(=O)(=O)N=Nc2c(O)[nH]c3ccccc23)cc1,-4%,5%,-10,12µM*,-8
Brc1ccc(-c2csc(N3CCC(c4ccccc4)C3)n2)cc1 (configuration not stated),2%,31%,-9,8.3µM*,8
CN1CCN(C(=O)CCCN2C(=O)/C(=C/c3ccc(Cl)cc3)SC2=S)CC1,x,u,x,10µM*,x
Cc1ccccc1NC(=O)C1Cc2ccccc2C(=O)O1 (configuration not stated),-1%,0%,17,57%,14*
COc1cc(Sc2ccc(C)cc2)c(OC)cc1N,-7%,u,-16,-32%,-2
COC(=O)c1ccccc1NC(=O)c1cc(-c2ccco2)on1,2%,15%,-4,19%,-1
O=C(O)CCc1nnc(SCC(=O)Nc2cccc(C(F)(F)F)c2)[nH]c1=O,16%,-2%,33,11%,-10
CC(C)C[C@H](NC(=O)[C@@H]1CCC(=O)N1)C(=O)N[C@@H](Cc1ccc(O)cc1)C(=O)N[C@@H](CCC(=O)O)C(=O)N[C@@H](CC(N)=O)C(=O)N[C@@H](CCCCN)C(=O)N1CCC[C@H]1C(=O)N[C@@H](CCCN=C(N)N)C(=O)N[C@@H](CCCN=C(N)N)C(=O)N1CCC[C@H]1C(=O)N[C@@H](Cc1ccc(O)cc1)C(=O)O,x,x,-11,x,-8
CC(C)OCCCNC(=O)c1cc(-c2cccnc2)nc2ccccc12,0%,-2%,8,-4%,-6
COCCCN(C(=O)CCOc1ccc(C)cc1)c1c(N)n(Cc2ccccc2)c(=O)[nH]c1=O,x,-7%,x,2%,x
O=C(NCCc1ccc(C(F)(F)F)cc1)C1CC(=O)N(c2ccc3c(c2)OCCO3)C1 (configuration not stated),x,u,x,-2%,x
CC(C)N1CCCC(CNC(=O)CCc2nnc(CCCCc3ccccc3)o2)C1 (configuration not stated),4%,-10%,-7,u,2
COc1cc(CN2CC(=O)N(c3ccc(C)c(C)c3)C2=S)cc(OC)c1OC,-1%,1µM*,3,13%,-2
COC(=O)c1[nH]c2c(c1C)C(=O)CC(c1ccccc1)C2 (configuration not stated),-2%,u,-2,1%,-2
CC1(C)[C@@H](OC(=O)CCC(=O)O)CC[C@@]2(C)[C@H]1CC[C@@]1(C)[C@H]2C(=O)C=C2[C@H]3C[C@](C)(C(=O)O)CC[C@]3(C)CC[C@@]21C,x,4%[12.8 µM],x,0%[12.8 µM],x
COc1ccc(C(=O)NCCNc2nc3ccc(C)cc3cc2C#N)cc1OC,-8%,-2%,-5,20%,-2

# Screening data: PubChem, National Center for Advancing Translational Sciences (NCATS)
